Molecules are shown by their SMILES. The source made the active and inactive calls. The rule behind the calls is not given here.

The text below walks through data of PubChem BioAssay.

Chain of Pantothenate synthetase (Mycobacterium tuberculosis (strain ATCC 25618 / H37Rv)) (P9WIL5 whole entry, looked up): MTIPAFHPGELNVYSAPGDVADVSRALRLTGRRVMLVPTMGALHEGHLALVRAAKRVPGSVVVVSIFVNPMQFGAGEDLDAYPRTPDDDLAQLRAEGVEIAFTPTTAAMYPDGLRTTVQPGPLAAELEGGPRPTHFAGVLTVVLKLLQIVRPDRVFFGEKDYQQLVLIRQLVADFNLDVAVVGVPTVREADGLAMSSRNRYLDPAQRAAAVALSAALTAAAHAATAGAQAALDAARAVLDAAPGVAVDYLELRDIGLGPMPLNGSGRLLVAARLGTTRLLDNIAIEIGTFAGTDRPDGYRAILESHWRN

The assay has as its target Pantothenate synthetase (Mycobacterium tuberculosis (strain ATCC 25618 / H37Rv)) (UniProt P9WIL5). Nature of the assay: Coupled enzyme confirmation of inhibitors against recombinant Mtb PanC (AID 375).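 Note: 0% = full reaction with vehicle and 100% = no enzyme background.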 The conditions noted are these: coupled enzyme assay; at 10 µM, hits give high values.
Turning to `CN(C)CCCN1c2ccccc2Sc2ccc(C(F)(F)F)cc21`, the inhibition is 0% (inactive).
For the molecule `CC1(C)CC(=O)C(CC(=O)NC(=O)NCc2ccccc2)=C(O)C1`, the inhibition was 0% (inactive).
For `CCOC(=O)c1cc2c(=O)n3cccc(C)c3nc2n(CC2CCCO2)c1=NC(C)=O` (configuration not stated) the value was 7% (inactive).
`CCOc1ccc(OCC)c2sc(C)nc12`: the inhibition was 2% (inactive).
For `CCOC(=O)c1oc2cccc(OC(C)=O)c2c1C` the value was 4% (inactive); for `CC(C)CNC(=O)c1c(N)n(/N=C/c2ccccn2)c2nc3ccccc3nc12`, 0% (inactive).
For `COc1ccc(NC(=O)CCc2nc(-c3ccccc3F)no2)cc1` the value was 0% (inactive); for `O=C(NC1CCCCCC1)c1cc(S(=O)(=O)N2CCC3(CC2)OCCO3)ccc1F`, 5% (inactive).
For `Cc1cccc2cc(CN(CC3CCCO3)C(=O)c3cnccn3)c(=O)[nH]c12` (configuration not stated) the value was 0% (inactive).
Consider `CCOc1cccc(OCCCCn2ccnc2)c1`, for which the inhibition is 0% (inactive).
The value for `Cc1c(C#N)c2ccccc2n1CC(=O)N1CCc2ccccc2C1` was 0% (inactive); that for `COc1ccccc1C(=O)N1CCN(CCc2ccccc2)CC1` was 6% (inactive).
The value for `CC(=O)OCC1OC(c2ccccc2)C(OC(C)=O)C(OC(C)=O)C1OC(C)=O` (configuration not stated) was 0% (inactive).
For `CSC1CCCCC1(O)CSc1nc2c(cc1C#N)CCCC2` (configuration not stated) the value was 4% (inactive); for `COc1ccc(N2CCN(C(c3ccccc3)c3sc4nc(C)nn4c3O)CC2)cc1` (configuration not stated), 0% (inactive); for `O=C(COC(=O)c1ccccc1C(=O)c1ccccc1)c1ccco1`, 0% (inactive).
As for `Nc1scc(-c2ccncc2)c1Cl`, the inhibition is 7% (inactive).
The value for `N#Cc1c(N)c(C(=O)c2ccccc2)n2c1CCCC2` was 6% (inactive); that for `COc1ccccc1NC(=O)NC1(C(=O)N2CCC(O)CC2)CCCCC1` was 0% (inactive).
Regarding `COc1ccc(-c2nc(C#N)c(N3CCOCC3)o2)cc1OC`, the inhibition was 0% (inactive).
Take `Cn1cnc(S(=O)(=O)NCc2cccs2)c1`: the inhibition was 0% (inactive).
The value for `Cc1cc2ncc(-c3ccc(Cl)cc3)c(N)n2n1` was 0% (inactive).

For orientation: inhibition means the relative decrease from the control value, in per cent.
